Bioassay records (PubChem BioAssay)
This excerpt belongs to a sample that is enriched for hits.
14-3-3g Raf: 14-3-3 gamma protein interaction modulation; inhibition, % at 40 µM; AID 422; FP, 14-3-3gamma / TMR-pS259-Raf peptide binding; actives 0.19% (n = 160,000); in the data active means inhibition above about 30%;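 further: 0% = protein plus tracer without compound and 100% = blank with tracer alone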
Target sequence (P61981 whole entry, looked up): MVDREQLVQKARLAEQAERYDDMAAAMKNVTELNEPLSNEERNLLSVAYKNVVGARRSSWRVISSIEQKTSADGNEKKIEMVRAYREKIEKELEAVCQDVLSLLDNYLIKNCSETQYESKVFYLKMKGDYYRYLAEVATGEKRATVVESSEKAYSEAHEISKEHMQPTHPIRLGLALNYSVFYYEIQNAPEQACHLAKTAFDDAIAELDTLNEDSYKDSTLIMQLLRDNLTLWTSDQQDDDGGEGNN
Numbers without * were called inactive; + = active, no number; ! = a repeat was not active.

SMILES	14-3-3g Raf
COCCCNC(=O)c1c[nH]c2ccc(S(=O)(=O)N(C)c3c(C)cccc3C)cc2c1=O	-10
CCn1c(CSc2nccn2C)nc2cc(C(=O)O)ccc21	57*
CCOC(=O)c1cnc2c(C)cc(Cl)cc2c1Nc1ccccc1Cl	-14
Cc1ccc2cc3cc(C(=O)N4CCN(c5cccc(C)c5C)CC4)oc3nc2c1	57*
COc1ccccc1-c1coc2c(CN3CCOCC3)c(O)ccc2c1=O	30*
CCCN(CCC)c1ncnc2c1sc1nc3c(cc12)COC(C)(C)C3	-11
O=S(=O)(Nc1cccc(-c2cn3ccsc3n2)c1)c1ccccc1	-6
CC(=O)c1c(C)[nH]c(C(=O)Nc2cc(C)ccn2)c1C	-29
COC(=O)c1c(C)oc2ccc(N(C(C)=O)S(=O)(=O)c3ccc(Br)cc3)cc12	-42
COCCCNC(=O)CSc1ccc2c3c(cccc13)C(=O)c1ccccc1-2	105*
CC1=C(C(=O)OCc2ccc3c(c2)OCO3)C(c2ccc(Br)cc2)NC(=O)N1 (configuration not stated)	1
CC(=O)N1CC=C2C(C#N)=C(N)C(C#N)(C#N)[C@H](c3ccoc3)[C@H]2C1	-8
Cc1nc2ccccc2c(C(=O)O)c1C(=O)O	-3
O=C(NCc1cccnc1)c1cc2nc(-c3ccco3)cc(C(F)(F)Cl)n2n1	2
O=C(CCN1CCN(S(=O)(=O)c2cccc([N+](=O)[O-])c2)CC1)Nc1cccc(C(F)(F)F)c1	-9
N#Cc1c(NC(=O)CC2Nc3ccccc3NC2=O)sc2c1CCCC2 (configuration not stated)	-48
CSc1ccc(OC(=O)c2ccccc2F)cc1	-5
O=C(CSc1ccc2c3c(cccc13)C(=O)c1ccccc1-2)Nc1ccccc1	-95
CCOc1ccccc1NC(=O)C1=C(C)NC(=O)NC1c1ccc(C)cc1 (configuration not stated)	-24
CC(=O)OC1CCS(=O)(=O)C1 (configuration not stated)	6
CCCSc1nnc2c(n1)OC(C1CC=C(C)CC1C)Nc1ccccc1-2 (configuration not stated)	6
CC1(C)CC(=O)c2c(-c3ccc(F)cc3)n[nH]c2C1	-3
O=C(CSc1nnc(-c2cccc(Cl)c2)o1)N1CCOCC1	2
Cc1ccc(C)c(Cn2c(CCNC(=O)c3ccc(F)cc3)nc3ccccc32)c1	4
C=CCOc1ccc(C2Nc3ccc(Br)cc3-c3nnc(SC)nc3O2)cc1 (configuration not stated)	-84
SMILES	14-3-3g Raf
CCS(=O)(=O)N1N=C(c2ccc(NS(C)(=O)=O)cc2)CC1c1ccc(F)cc1 (configuration not stated)	92*
O=C(Nc1cc(C(=O)Nc2ccc(S(=O)(=O)O)cc2S(=O)(=O)O)cc(C(=O)Nc2ccc(S(=O)(=O)O)cc2S(=O)(=O)O)c1)Nc1cc(C(=O)Nc2ccc(S(=O)(=O)O)cc2S(=O)(=O)O)cc(C(=O)Nc2ccc(S(=O)(=O)O)cc2S(=O)(=O)O)c1	32*
COc1ccc(C2NC(=O)NC(C)=C2C(=O)OC2CCCC(C)C2)cc1Br (configuration not stated)	0
CCOC(=O)C1CCN(C(=O)c2coc(=O)c3ccccc23)CC1	-1
COc1ccccc1CNC(=O)c1ccc(Cn2c(=O)c3ccccc3n(Cc3ccc(F)cc3)c2=O)cc1	-5
CCCSc1nnc2c(n1)OC(c1ccc(N(CC)CC)cc1)Nc1ccccc1-2 (configuration not stated)	39*
O=C(O)CCCN(Cc1ccc(Cl)cc1)S(=O)(=O)c1ccc(F)cc1	2
COCCN1C(=O)c2ccccc2C(C(=O)Nc2ccc(OC)c(OC)c2)C1c1cn(C)c2ccccc12 (configuration not stated)	-7
COC(=O)c1ccc(NC(=O)C2Cc3ccccc3CN2S(=O)(=O)c2cccs2)cc1 (configuration not stated)	-10
Cc1nc2nc(Cc3ccccc3)[nH]n2c(=O)c1Cc1ccccc1	50*
C=CCSc1nnc2c(n1)OC(c1ccc(C)cc1)Nc1ccccc1-2 (configuration not stated)	33*
O=C(NC(Nc1nc2c(s1)CCCC2)(C(F)(F)F)C(F)(F)F)c1ccccc1	0
CC(C)NC(=O)N1CCOCCOCCN(C(=O)NC(C)C)CCOCCOCC1	4
CCNc1c2c3c(cccc3n(C)c1=O)C(=O)c1ccccc1-2	54*
COCCCNC(=O)C1CCN(c2nc3ccccc3o2)CC1	-1
COc1ccc(C2=NN(c3ccccc3)C(c3ccc(OC)cc3)C2)cc1 (configuration not stated)	-34
COc1ccc(-n2c(C)cc(C(=O)CN3CC(C)OC(C)C3)c2C)cc1 (configuration not stated)	2
CC(C)(C)C1CCC(OC(=O)Cn2cnc([N+](=O)[O-])n2)CC1 (configuration not stated)	-5
CCC(=O)N1CCc2cc(Br)cc(S(=O)(=O)CCC(=O)Nc3ccc(OC(F)(F)F)cc3)c21	4
O=C1c2ccccc2-c2nc(-c3ccccc3)cc3cccc1c23	-14
N#Cc1c2c(c(N3CCCCCC3)n3c1nc1ccccc13)CCC2	-15
CCCSc1nnc2c(n1)OC(c1cc3c(cc1Cl)OCO3)Nc1ccccc1-2 (configuration not stated)	-50
CCN(CC)S(=O)(=O)c1ccc2c(c1)c(=O)c(C(=O)N1CCN(c3ccc([N+](=O)[O-])cc3)CC1)cn2C	-7
FC(F)(F)c1cccc(-n2cc(-c3ccccc3)c3c(NCC4CCCO4)ncnc32)c1 (configuration not stated)	-6
O=C1c2ccccc2C(=O)c2cc(Br)ccc21	-6
SMILES	14-3-3g Raf
Cc1ccc2cc3cc(C(=O)NC4CC4)oc3nc2c1	36*
CCOC(=O)Cc1c(C)nc2c(C#N)cnn2c1C	-4
NC(=O)CCNCC1(c2ccccc2)CCCC1	1
CSc1ccccc1N=Cc1nc(-c2ccccc2)oc1O	3
CCc1nc(C)ccc1OCC(=O)O	74*!
O=C(NCCN1CCN(c2ccccc2F)CC1)c1cccn2c(=O)c3ccc(Cl)cc3nc12	2
CCOc1cccc(C=Nc2cc(C(C)(C)C)cc(Cl)c2O)c1O	-14
CCOc1cccc2cc(-c3csc(Nc4ccccc4C(F)(F)F)n3)c(=O)oc12	-1
CCCC(=O)c1cn(CC(=O)OC)c2ccccc12	-4
COc1ccc(N(C)S(=O)(=O)c2ccc3c(c2)oc(=O)n3C)c(OC)c1	-18
CN(c1ccc(F)cc1)S(=O)(=O)c1ccc2[nH]cc(C(=O)NCc3ccccn3)c(=O)c2c1	+
Cc1ccc(Nc2cc(C)nc3c2ccc2ccccc23)cc1	-16
COc1cccc(CNC(=O)c2ccc(CNS(=O)(=O)c3ccc(C)cc3)cc2)c1	34*
CCCCOC(=O)C(C)OC(=O)c1ccc([N+](=O)[O-])cc1Cl (configuration not stated)	2
Cc1ccc(Nc2ccc3c4c(cc(=O)n3C)-c3ccccc3C(=O)c24)cc1	-160
OCCN1CCN(CC#CCn2c3ccccc3c3ccccc32)CC1	-2
Cc1ccc(-n2c(=O)[nH]cc(C(=O)Nc3ccc4c(c3)OCCO4)c2=O)cc1C	37*
COC(=O)c1sc2nc(-c3ccncc3)cc(C(F)(F)F)c2c1N	-38
CC1(C)CC(=O)C=C(N2CCN(C3=CC(=O)CC(C)(C)C3)CC2)C1	0
c1ccc(CNc2ncnc3ccccc23)cc1	-5
O=C(CCS(=O)(=O)Cc1cccc(Cl)c1)NCCC1=CCCCC1	2
COc1ccc(Br)cc1C1Nc2ccc(Br)cc2-c2nnc(SC)nc2O1 (configuration not stated)	-173
CN(c1ccc(Br)cc1)S(=O)(=O)c1ccc2[nH]cc(C(=O)NCc3ccccn3)c(=O)c2c1	147*
CN(C)c1ccc(C2Oc3ccccc3C3=C2C(c2ccc(Cl)cc2)n2ncnc2N3)cc1 (configuration not stated)	2
